# From publication PMC5540273 (PLoS ONE, 2017)
# How the values were obtained:
# Conditions in all cases: concentration: 1 μM, replicates: in singlicate; n = 1
# [1] = system: T1, RSK2(Kin.Dom.2-C-terminal)
# T1 construct: gene RPS6KA3
# [2] = system: T2, RSK3(Kin.Dom.1-N-terminal)
# T2 construct: gene RPS6KA2
# [3] = system: T3, RSK3(Kin.Dom.2-C-terminal)
# T3 construct: gene RPS6KA2
# [4] = system: T4, RSK4(Kin.Dom.1-N-terminal)
# T4 construct: gene RPS6KA6
# [5] = system: T5, RSK4(Kin.Dom.2-C-terminal)
# T5 construct: gene RPS6KA6
# [6] = system: S6K1
# [7] = system: SBK1
# [8] = system: SGK2
# [9] = system: SGK3
# [10] = system: SGK
# [11] = system: SIK2
# [12] = system: SIK
# [13] = system: SLK
# [14] = system: T6, SNARK
# T6 construct: gene NUAK2
# [15] = system: SNRK
# [16] = system: SRC
# [17] = system: SRMS
# [18] = system: SRPK1
# [19] = system: SRPK2
# [20] = system: SRPK3
# 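Also: KINOMEscan kinase panel screen.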
SMILES,%Inh [1] [%],%Inh [2] [%],%Inh [3] [%],%Inh [4] [%],%Inh [5] [%],%Inh [6] [%],%Inh [7] [%],%Inh [8] [%],%Inh [9] [%],%Inh [10] [%],%Inh [11] [%],%Inh [12] [%],%Inh [13] [%],%Inh [14] [%],%Inh [15] [%],%Inh [16] [%],%Inh [17] [%],%Inh [18] [%],%Inh [19] [%],%Inh [20] [%]
Clc1cc(Cl)cc(Nc2ccnc(Nc3cc(Cl)cc(Cl)c3)n2)c1 [GSK175726],7,0,4,13,22,0,9,0,13,3,0,8,8,10,0,49,11,0,0,0
O=S(=O)(c1ccc(-c2ccnc3[nH]ccc23)cc1)N1CCCC1 [GSK846226],0,0,38,0,35,5,4,0,0,0,0,0,0,16,0,0,0,60,0,3
O=C(Nc1ccccc1)Nc1cccc(Oc2ccc3nccn3n2)c1,32,9,14,0,0,0,0,8,9,0,12,0,12,0,0,0,0,0,3,29
Cc1cccc(-c2nc(Nc3ccncc3)c3ccccc3n2)n1 [GW855857],50,0,0,0,9,0,0,0,0,0,0,4,18,0,0,20,0,0,54,15
Cl.O=C(Nc1cccc(-c2nn3ncccc3c2-c2ccnc(Nc3cccnc3)n2)c1)c1c(F)cccc1F [GSK312879],6,23,10,12,0,14,41,1,0,0,0,0,17,0,0,13,5,30,0,7
O=C1NC(=O)C(N2CCc3ccccc32)=C1c1ccccc1Cl [SB-373598],2,0,1,3,6,0,69,2,3,0,6,0,29,11,1,18,98.3,0,0,33
COc1ccc(C2=C(Nc3cccc(C(=O)O)c3)C(=O)NC2=O)cc1 [SB-390765],8,9,2,16,30,15,35,21,22,29,9,14,7,8,0,3,21,0,0,19
COc1ccc(Nc2nccc(NCCNC(=O)Nc3ccccc3F)n2)cc1 [GSK1379901],27,19,2,0,23,3,6,0,16,0,2,0,11,0,0,0,0,0,0,0
Cc1cc(NCC(c2ccccc2)c2ccccc2)nc(NCc2ccc(C(F)(F)F)cc2)n1 [GW497681],4,0,1,0,28,0,0,0,6,0,0,0,0,0,0,0,0,0,22,0
Cc1ccc(NC(=O)Nc2cccc(Cl)c2)cc1-c1ccc(C(=O)Nc2ccncc2)cc1 [GSK1398468],0,5,1,0,16,0,26,0,22,0,0,5,6,0,2,0,0,0,0,0
COc1cccc(-c2cc(-c3c[nH]nc3-c3ccccn3)ccn2)c1 [GW680338],33,0,0,0,48,6,15,4,7,7,0,0,0,11,0,0,2,96.8,8,0
O=C(Nc1n[nH]c2nc(-c3nccs3)c(Br)cc12)C1CCCC1 [SB-742609],0,0,0,0,1,19,12,0,0,7,0,5,7,0,0,0,0,0,0,13
Cc1c(O)cccc1Nc1ccnc2ccc(C(F)(F)F)cc12.Cl [GW466413],16,0,0,4,0,0,0,0,2,0,0,0,8,0,0,79,1,21,0,0
CC(=O)Nc1nc2cnc(Nc3cc(NC(=O)c4cccc(CCC#N)c4)ccc3C)nc2s1,6,0,1,24,0,3,0,0,7,0,0,16,14,9,33,18,0,17,22,0
Fc1cccc(COc2nnc(-c3ccc4c(c3)CCO4)o2)c1,35,0,22,0,8,0,0,0,0,0,0,0,0,0,0,0,5,0,0,7
Cn1ccc2ncnc(Oc3ccc(Nc4nc5ccccc5[nH]4)cc3)c21,0,0,0,0,0,0,0,0,0,0,10,0,14,0,0,3,0,0,7,0
COc1cc2ncnc(Nc3ccc4nc(-c5ccccc5)[nH]c4c3)c2cc1OC.Cl [GW282450],27,15,0,1,0,16,20,0,0,0,2,0,30,0,0,0,0,3,0,17
COc1cc2ncn(-c3cc(OCC4CCCO4)c(C(N)=O)s3)c2cc1OC (stereo not drawn) [GSK204607],0,9,2,0,22,0,0,0,0,0,93.5,0,96.3,39,0,0,0,28,11,0
CS(=O)(=O)c1ccc(-c2nc3n(c2-c2ccncc2)CCC3)cc1 [SKF-105942],5,15,0,0,9,17,5,0,10,0,0,1,0,0,14,0,0,0,0,22
Cl.Oc1ccc(-c2nc(-c3ccccc3)[nH]c2-c2ccncc2)cc1 [SB-428218],0,0,8,0,32,14,0,0,0,7,0,0,28,0,5,33,7,0,0,3
Cc1ccc(C(=O)Nc2ccc(Nc3ccnc4cc(-c5ccccn5)ccc34)cc2O)cc1.Cl [GW440146],4,6,0,0,1,7,10,0,0,0,0,18,0,0,0,56,80,27,0,3
